Data as given in PubChem BioAssay AID1159580 (chemical genetic matrix, 2015).
About 2,000 (36%) of roughly 5,500 compounds were called active. Another 18% or so got no clear call; they are omitted. Cut-off read from the data, not from the text of the source: active = normalized growth mostly below about 0.91 (no sharp cut-off); inconclusive = no clear call, values can overlap the other calls; inactive = mostly above about 0.92. The list shows a part of the results.

Assay: chemical genetic growth profiling, strain panel (AID 1159580);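 note: tested at 20 µM; growth read once vehicle control cultures reached saturation at 30 °C; 1 = growth at the plate median or of vehicle wells; lower values mean less growth of the strain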
Conditions: S. cerevisiae deletion strains, growth OD

Measured: normalized growth

CNC(=O)O/N=C\C(C)(C)SC
inactive: locus YAL013W, strain DEP1, active compounds read low 1.01 | locus YAL021C, strain ccr4, active compounds read low 0.997 | locus YAL026C, strain drs2, active compounds read low 1 | locus YAL030W, strain snc1, active compounds read low 1 | locus YBL061C, strain skt5, active compounds read low 1.01 | locus YBR009C, strain hhf1, active compounds read low 0.988 | locus YBR021W, strain FUR4, active compounds read low 1.03 | locus YBR023C, strain chs3, active compounds read low 1 | locus YBR171W, strain sec66, active compounds read low 1.01 | locus YBR229C, strain ROT2, active compounds read low 0.996 | locus YBR231C, strain swc5, active compounds read low 0.998 | locus YBR279W, strain paf1, active compounds read low 1.01 | locus YCL011C, strain gbp2, active compounds read low 1.01 | locus YCL016C, strain dcc1, active compounds read low 1.01 | locus YCL029C, strain bik1, active compounds read low 0.987 | locus YCL061C, strain MRC1, active compounds read low 1.01 | locus YCL069W, strain vba3, active compounds read low 1.01 | locus YCR088W, strain abp1, active compounds read low 1 | locus YDL005C, strain med2, active compounds read low 1 | locus YDL035C, strain GPR1, active compounds read low 1.02 | locus YDL040C, strain nat1, active compounds read low 0.99 | locus YDL074C, strain BRE1, active compounds read low 1.08 | locus YDL101C, strain DUN1, active compounds read low 1.01 | locus YDL134C, strain PPH21, active compounds read low 1.01 | locus YDL185W, strain tfp1, active compounds read low 0.99 | locus YDL192W, strain arf1, active compounds read low 0.994 | locus YDR001C, strain nth1, active compounds read low 1.01 | locus YDR069C, strain doa4, active compounds read low 0.999 | locus YDR101C, strain arx1, active compounds read low 0.986 | locus YDR137W, strain rgp1, active compounds read low 1.02 | locus YDR150W, strain NUM1, active compounds read low 1.01 | locus YDR159W, strain sac3, active compounds read low 0.965 | locus YDR162C, strain NBP2, active compounds read low 1.01 | locus YDR195W, strain ref2 0.964 | locus YDR297W, strain sur2, active compounds read low 0.999 | locus YDR318W, strain mcm21, active compounds read low 0.993 | locus YDR334W, strain swr1, active compounds read low 1.01 | locus YDR335W, strain msn5, active compounds read low 1.01 | locus YDR388W, active compounds read low 0.985 | locus YDR392W, strain spt3, active compounds read low 0.886 | locus YDR502C, strain sam2, active compounds read low 1 | locus YEL003W, strain gim4, active compounds read low 1.01 | locus YEL037C, strain rad23, active compounds read low 1.01 | locus YEL061C, strain CIN8 (second series), active compounds read low 1.01 | locus YEL061C, strain CIN8, active compounds read low 1 | locus YER015W, strain faa2, active compounds read low 1.02 | locus YER016W, strain bim1, active compounds read low 1.01 | locus YER110C, active compounds read low 0.983 | locus YER111C, strain swi4, active compounds read low 1.02 | locus YER155C, strain BEM2 (second series), active compounds read low 0.995 | locus YER155C, strain BEM2, active compounds read low 0.998 | locus YER167W, strain BCK2, active compounds read low 1.02 | locus YFR010W, strain ubp6, active compounds read low 0.998 | locus YGL078C, strain dbp3, active compounds read low 0.986 | locus YGL086W, strain mad1, active compounds read low 0.987 | locus YGL167C, strain pmr1, active compounds read low 0.995 | locus YGL173C, strain kem1, active compounds read low 0.997 | locus YGL227W, strain vid30, active compounds read low 1.01 | locus YGL240W, strain doc1, active compounds read low 0.972 | locus YGL248W, strain PDE1, active compounds read low 1.01 | locus YGL253W, strain hxk2, active compounds read low 0.997 | locus YGR078C, strain PAC10, active compounds read low 1.01 | locus YGR135W, strain pre9, active compounds read low 1 | locus YGR229C, strain SMI1, active compounds read low 1.03 | locus YGR252W, strain gcn5, active compounds read low 0.98 | locus YHR013C, strain ard1, active compounds read low 0.971 | locus YHR027C, strain rpn1, active compounds read low 1 | locus YHR030C, strain SLT2, active compounds read low 0.984 | locus YHR079C, strain IRE1 (second series), active compounds read low 0.988 | locus YHR094C, strain hxt1, active compounds read low 0.983 | locus YHR129C, strain ARP1, active compounds read low 1.02 | locus YHR142W, strain chs7, active compounds read low 1 | locus YHR200W, strain rpn10, active compounds read low 0.98 | locus YIL066C, strain RNR3, active compounds read low 1.03 | locus YIL073C, strain SPO22, active compounds read low 0.995 | locus YIL125W, strain kgd1, active compounds read low 0.997 | locus YIR030C, strain dcg1, active compounds read low 0.992 | locus YJL092W, strain hpr5, active compounds read low 1.01 | locus YJL095W, strain BCK1 (second series), active compounds read low 1 | locus YJL095W, strain BCK1, active compounds read low 1.03 | locus YJL115W, strain asf1, active compounds read low 1.02 | locus YJL129C, strain trk1, active compounds read low 1.01 | locus YJL134W, strain LCB3, active compounds read low 1 | locus YJL154C, strain vps35, active compounds read low 1.02 | locus YJL164C, strain tpk1, active compounds read low 1.01 | locus YJL166W, strain qcr8, active compounds read low 1 | locus YJL168C, strain set2, active compounds read low 0.98 | locus YJL187C, strain SWE1 (second series), active compounds read low 1.01 | locus YJL187C, strain SWE1, active compounds read low 0.998
